We go through 40 compounds from PubChem BioAssay (EPA / NIEHS).

Results filed as inconclusive are left out. The source made the active and inactive calls. Rule for the calls: active = hit-call score of the fitted dose curve at least 0.9, where 1 is the maximum; inconclusive = response in the unintended direction; inactive = score below 0.9.

The nature of the assay: Tanguay_ZF_120hpf_TRUN_legacy: (Legacy) Oregon State University Tanguay Lab 120 Hour Post-fertilization zebrafish Assay for Truncated Body (AID 2283655). Here is the method: Tanguay_ZF_120hpf_legacy is a whole embryo, multiplexed endpoint assay using zebrafish larvae exposed for 120 hours post fertilization on a 96-well plate.Tanguay_ZF_120hpf_TRUN_legacy is one of one assay component(s) measured or calculated from the Tanguay_ZF_120hpf_legacy assay. It is designed to make measurements of zebrafish development as detected with brightfield microscopy of developing zebrafish embryos.Data from the assay component Tanguay_ZF_120hpf_TRUN_legacy was analyzed into 1 assay endpoints. This assay endpoint, Tanguay_ZF_120hpf_TRUN_legacy, was analyzed in the positive analysis fitting direction relative to DMSO as the negative control and baseline of activity. Using a type of morphology reporter, gain-of-signal activity can be used to understand changes in developmentals as they relate to the whole embryo. To generalize the intended target to other relatable targets, this assay endpoint is annotated to the zebrafish development intended target family, where the subfamily is embryonic morphogenesis.
Zebrafish husbandry: Tropical 5D wild-type adult zebrafish were housed in at an approximate density of 1000 per 100 gallon tank at the Sinnhuber Aquatic Research Laboratory, Oregon State University, Corvallis, OR. Each tank was kept at standard laboratory conditions of 28C on a 14-h light/10-h dark photoperiod in fish water consisting of reverse osmosis water supplemented with a commercially available salt (Instant Ocean). Spawning funnels were placed into the tanks the night prior, and embryos were collected and staged. To increase bioavailability, the chorion was enzymatically removed using pronase (63.6mg/ml, >/= 3.5U/mg, Sigma-Aldrich: P5147) at 4 hours post fertilization (hpf) using a custom automated dechorionator.Chemical exposures: Six hpf dechorionated embryos were placed 1 embryo per well in a 96-well plate prefilled with 90 ul of EM using automated embryo placement systems (AEPS). Ten microliters of each row of dilution plate 2 was added to 2 exposure plates. The final DMSO concentration used was 0.64% (vol/vol). Thirty-two embryos were also exposed to 5uM trimethyltin chloride (positive control). Plates were sealed to prevent evaporation and foil covered to reduce light exposure and kept in a 28C incubator. Embryos were statically exposed until 120 hpf. At 24 hpf, embryos were assessed for photomotor response using a custom photomotor response analysis tool (PRAT) and for developmental toxicity endpoints (MO24: mortality at 24 hpf, DP: developmental progression, SM: spontaneous movement, and NC: notochord distortion). At 120 hpf, locomotor activity was measured using Viewpoint Zebralab and assessed for 18 endpoints. Zebrafish acquisition and analysis program (ZAAP), a custom program designed to inventory, acquire, and manage zebrafish data, was used to collect developmental endpoints as either present or absent (i.e., binary responses were recorded). If mortality occurred for an embryo (at either 24 or 120 hpf), the non-mortality endpoints were not measured.
`CCC(CC)Nc1c([N+](=O)[O-])cc(C)c(C)c1[N+](=O)[O-]`: the compound was classed as inactive.
Same read-out and setting: in the case of `CCOP(=S)(Oc1cnc(C(C)(C)C)nc1)OC(C)C` (stereo not given) it was “inactive”; in that of `CCC(=O)Nc1ccc(Cl)c(Cl)c1`, “inactive”.
In the case of `COc1ccc(C(=CC(=O)N2CCOCC2)c2ccc(Cl)cc2)cc1OC`, the AC50 is 51.4 µM (active).
With `CNC(=O)Oc1cccc2c1OC(C)(C)O2`, the result was inactive.
As for `CN(C)C(=O)Nc1cccc(C(F)(F)F)c1`, the outcome was inactive.
As for `CCOP(=O)(NC(C)C)Oc1ccc(SC)c(C)c1` (stereo not given), the outcome was inactive.
Consider `CCOP(=S)(OCC)Oc1ccc([N+](=O)[O-])cc1`, for which the result was inactive.
In the case of `CCOP(=S)(OCC)OC(Cl)C(Cl)(Cl)Cl` (stereo not given), the outcome was inactive.
For `CCNc1nc(Cl)nc(NC(C)(C)C#N)n1`, the result was inactive.
The same measure, in the same setting: in the case of `CC(COc1ccc(Oc2ccccc2)cc1)Oc1ccccn1` (stereo not given) it was “inactive”.
As for `O=C(O)c1cc(Oc2ccc(C(F)(F)F)cc2Cl)ccc1[N+](=O)[O-]`, the outcome was inactive.
For `S=C1NCCN1`, the outcome was inactive.
The same measure, in the same setting: in the case of `CC[C@H](C)[C@H]1O[C@]2(C=C[C@@H]1C)C[C@@H]1C[C@@H](C/C=C(\C)[C@@H](O[C@H]3C[C@H](OC)[C@@H](O[C@H]4C[C@H](OC)[C@@H](NC)[C@H](C)O4)[C@H](C)O3)[C@@H](C)/C=C/C=C3\CO[C@@H]4[C@H](O)C(C)=C[C@@H](C(=O)O1)[C@]34O)O2` it was “inactive”.
On to `COc1cccc(C(=O)NN(C(=O)c2cc(C)cc(C)c2)C(C)(C)C)c1C`, for which the result was inactive.
Turning to `FC(F)C(F)(F)OCC(Cn1cncn1)c1ccc(Cl)cc1Cl` (stereo not given), the AC50 is 49.6 µM (active).
In the case of `CCCCSP(=O)(SCCCC)SCCCC`, the compound was classed as inactive.
Consider `COP(=O)(OC)C(O)C(Cl)(Cl)Cl` (stereo not given), for which the compound was called inactive.
Still for that read-out and setting: in the case of `CCc1cccc(C)c1N(C(=O)CCl)C(C)COC` (stereo not given) it was “inactive”.
As to `C[Si](Cn1cncn1)(c1ccc(F)cc1)c1ccc(F)cc1`, the AC50 was 11 µM (active).
For the compound `CCc1cnc(C2=NC(C)(C(C)C)C(=O)N2)c(C(=O)O)c1` (stereo not given), the outcome was inactive.
On to `CC(C)[C@H](C(=O)O[C@H](C#N)c1cccc(Oc2ccccc2)c1)c1ccc(Cl)cc1`, for which the outcome was inactive.
With `CSC1=N[C@@](C)(c2ccccc2)C(=O)N1Nc1ccccc1`, the result was inactive.
Take `CCOC(=O)CC(SP(=O)(OC)OC)C(=O)OCC` (stereo not given): the result was inactive.
Regarding `COP(=O)(NC(C)=O)SC` (stereo not given), the call was inactive.
In the case of `O=[N+]([O-])c1cc(C(F)(F)F)c(Cl)c([N+](=O)[O-])c1Nc1ncc(C(F)(F)F)cc1Cl`, the compound was called inactive.
For `CC(Oc1cccc(Cl)c1)C(=O)O` (stereo not given), the compound was classed as inactive.
For the compound `CC1(C(=O)Nc2ccc(O)c(Cl)c2Cl)CCCCC1`, the compound was called inactive.
With `CON=C(C(=O)OC)c1ccccc1CON=C(C)c1cccc(C(F)(F)F)c1`, the outcome was inactive.
On to `CC1=NNC(=O)N(/N=C/c2cccnc2)C1`, for which the compound was called inactive.
In the case of `CN(C)[C@@H]1C(=O)C(C(N)=O)=C(O)[C@@]2(O)C(=O)C3=C(O)c4c(O)cccc4[C@@](C)(O)[C@H]3[C@H](O)[C@@H]12`, the outcome was inactive.
`CC(C1CC1)C(O)(Cn1cncn1)c1ccc(Cl)cc1` (stereo not given): the compound was classed as inactive.
Consider `CCCOCC(=Nc1ccc(Cl)cc1C(F)(F)F)n1ccnc1`, for which the outcome was inactive.
With `Nc1nc(N)nc(NC2CC2)n1`, the compound was called inactive.
Regarding `Nc1c(Cl)cc([N+](=O)[O-])cc1Cl`, the half-maximal activity concentration (AC50) was 34.7 µM (active).
On to `CCCSP(=O)(OCC)SCCC`, for which the result was inactive.
`CNC(=O)ON=C(SC)C(=O)N(C)C`: the compound was classed as inactive.
Turning to `CCc1cccc(CC)c1N(COC)C(=O)CCl`, the outcome was inactive.
For the compound `CCOP(=O)(SC(C)CC)N1CCSC1=O` (stereo not given), the result was inactive.
On to `CCOC(=O)COc1cc(-c2nn(C)c(OC(F)F)c2Cl)c(F)cc1Cl`, for which the compound was classed as inactive.
